# Screening results: PubChem, National Center for Advancing Translational Sciences (NCATS)
# EPAC2 ag – qHTS for Agonist of cAMP-regulated guanine nucleotide exchange factor 4 (EPAC2): primary screen; AID 720711, 2013; 360,000 tested, 0.079% active; EPAC2 activation, biochemical qHTS; response scale: 100% = 6.5 mM cAMP response; Potency, µM (top dose mostly 154 µM), for the others: top-dose activation, hits mostly activators; also: nearly all actives have a fitted effect of over 50% in size
#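 Compounds were added across a concentration range to EPAC2 (100 nM), RAP1B-BODIPY-GDP (250 nM) and GDP (50 uM). After 5 min at room temperature, fluorescence was recorded at 5-min intervals for 30 min.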
# ALOX12 inh – Primary qHTS assay for inhibitors of human arachidonate 12S-lipoxygenase (ALOX12): Round 2; Potency, µM (titrated, usually from 108 µM), for the others: at the top dose activity change, negative = inhibition, hits mostly inhibitors; AID 1671190, 2021; Polyunsaturated fatty acid lipoxygenase ALOX12 (Homo sapiens), P18054; purified 12hLO, xylenol orange hydroperoxide absorbance; 580,000 tested, 1.1% active; also: % is scaled to controls: 0 for no effect and ±100 for the full control effect
#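 Purified human 12hLO at 150 nM in 25 mM Hepes, 0.01% Triton X-100, pH 7.0, preincubated 15 min at room temperature with compound. Reaction started with 40 uM arachidonic acid, 30 min at room temperature. Hydroperoxide measured by Fe-xylenol orange, 573/405 nm absorbance ratio.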
# EPAC1 antag – qHTS for Antagonist of cAMP-regulated guanine nucleotide exchange factor 3 (EPAC1): primary screen; Rap guanine nucleotide exchange factor 3 (Homo sapiens), O95398; EPAC1 GEF assay, Rap1b-BODIPY-GDP exchange fluorescence; Potency, µM (doses to about 115 µM), without a hit: top-dose activity change, negative = inhibition, usual class: inhibitors; 360,000 tested, 0.14% active;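 also: plate controls were vehicle for no effect and positive control for full effect; nearly all actives have a fitted effect of over 50% in size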
# Target sequence (O95398 whole entry, looked up): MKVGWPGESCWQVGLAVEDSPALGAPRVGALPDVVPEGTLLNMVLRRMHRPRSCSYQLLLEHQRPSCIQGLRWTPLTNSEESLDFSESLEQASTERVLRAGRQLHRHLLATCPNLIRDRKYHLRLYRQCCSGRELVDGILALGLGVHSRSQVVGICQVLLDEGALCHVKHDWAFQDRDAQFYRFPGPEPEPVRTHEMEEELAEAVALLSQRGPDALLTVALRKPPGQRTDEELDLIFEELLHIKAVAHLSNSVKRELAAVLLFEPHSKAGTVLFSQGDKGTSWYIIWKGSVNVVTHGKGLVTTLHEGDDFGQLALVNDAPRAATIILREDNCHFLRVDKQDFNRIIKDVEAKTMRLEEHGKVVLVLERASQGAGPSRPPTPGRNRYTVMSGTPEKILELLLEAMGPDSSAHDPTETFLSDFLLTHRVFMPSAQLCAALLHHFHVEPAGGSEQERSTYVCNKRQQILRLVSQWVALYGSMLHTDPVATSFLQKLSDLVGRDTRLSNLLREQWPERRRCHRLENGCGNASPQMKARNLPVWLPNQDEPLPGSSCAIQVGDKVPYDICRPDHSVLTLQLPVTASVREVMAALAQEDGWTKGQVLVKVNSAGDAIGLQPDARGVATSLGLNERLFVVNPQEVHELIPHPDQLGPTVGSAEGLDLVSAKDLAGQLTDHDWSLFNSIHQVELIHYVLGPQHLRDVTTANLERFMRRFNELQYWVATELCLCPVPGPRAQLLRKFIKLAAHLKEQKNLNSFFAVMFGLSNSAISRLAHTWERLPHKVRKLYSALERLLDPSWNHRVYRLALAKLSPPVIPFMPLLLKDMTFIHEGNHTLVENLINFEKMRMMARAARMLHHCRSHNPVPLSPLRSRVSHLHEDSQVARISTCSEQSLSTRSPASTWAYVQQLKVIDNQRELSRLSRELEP
# EPAC1 agonist – qHTS for Agonist of cAMP-regulated guanine nucleotide exchange factor 3 (EPAC1): primary screen; Rap guanine nucleotide exchange factor 3 (Homo sapiens), O95398; EPAC1 agonist qHTS, biochemical assay; response scale: 100% = response to 6.5 mM cAMP; Potency, µM (highest dose often 154 µM), for the others: at the highest dose activation, most hits filed as activators; 360,000 tested, 0.073% active; AID 720707, 2013; also: nearly all actives have a fitted effect of over 60% in size
#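 Fluorescent GDP-exchange assay: 100 nM EPAC1 with 250 nM Rap1B preloaded with BODIPY-GDP and 50 uM GDP; compounds tested as concentration series, 5 min at room temperature, then read every 5 min for 30 min (ex 480/em 540 nm); normalized to 6.5 mM cAMP.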
# EPAC2 antag – qHTS for Antagonist of cAMP-regulated guanine nucleotide exchange factor 2 (EPAC2): primary screen. Rap guanine nucleotide exchange factor 4 (Homo sapiens), Q8WZA2. EPAC2 GEF exchange of Rap1B-BODIPY-GDP, fluorescence. Potency, µM (titrated, usually from 114 µM), without a hit: at the top dose activity, negative = inhibition, actives largely listed as inhibitors. 360,000 tested, 0.18% active; also: % is scaled to controls: 0 for no effect and ±100 for the full control effect; nearly all actives have a fitted effect of over 45% in size
# USP1-UAF1 inh – Inhibitors of USP1/UAF1: Primary Screen; Potency, µM (series often up to 57.1 µM), without a hit: top-dose activity change, negative = inhibition, usual class: inhibitors; recombinant USP1/UAF1, Ub-Rhodamine cleavage fluorescence; 390,000 tested, 0.23% active; AID 743255, 2014; also: % is scaled to controls: 0 for no effect and ±100 for the full control effect; nearly all actives have a fitted effect of over 60% in size
#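 In this screen, compounds sit with the deubiquitinase complex (1nM) for 15 min at room temperature before Ub-Rho is added at 150nM final. Fluorescence rise is then followed for 6 reads every 60 seconds.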
# Numbers without * were called inactive; ? = inconclusive; . = not tested or not shown; [ ] = remark or other dose. Hits are enriched below; roughly 1.3% of the tested compounds scored in any of these assays. Calls follow the shape of the dose curve; as a rule, active = well fitted curve in the direction sought with a large enough effect; inconclusive = small, poorly fitted or top-dose-only effect, or another doubt; inactive = no such curve, though single readings can be large; an effect the other way counts as inactive or inconclusive. Potency is read from the fitted curve at half-maximal effect.
SMILES,EPAC2 ag,ALOX12 inh,EPAC1 antag,EPAC1 agonist,EPAC2 antag,USP1-UAF1 inh
COc1ccc(-c2cc(-c3nc(-c4cccc(Cl)c4)no3)[nH]n2)cc1,.,-3%,.,.,.,.
CNC(=O)[C@@H](C1CCCCC1)N1CCC[C@H]1C(=O)N1CCN(C)CC1,.,0%[176 µM],.,.,.,.
Cc1ccc(N/N=C/c2ccc(C#N)cc2)cc1Cl,.,3.2µM*,.,.,.,.
Cc1[nH][nH]c(=O)c1C(c1c(C)[nH][nH]c1=O)c1cn(Cc2ccc(Cl)c(Cl)c2)c2ccccc12,7%,?,-24%,26%,-6%,28µM*
COc1cc(OC)c2c(-c3ccccc3)cc(=O)oc2c1C(CC(=O)N1CCCC1)c1ccc2c(c1)OCO2 (centres undefined),24%,50µM*,-12%,-2%,-28%,-16%
FC(F)(F)c1ccccc1CN1CCC(Cc2ccccc2)CC1,-4%,0.71µM*,-6%,-4%,-16%,-9%
c1ccc2c3c([nH]c2c1)C(C1CCCCC1)N(Cc1ncc[nH]1)CC3 (centres undefined),6%,-7%,11%,-4%,-2%,-12%
C/C(=N/Nc1ccc(S(N)(=O)=O)cc1[N+](=O)[O-])c1ccccc1Br,.,35µM*,.,.,.,.
O[C@H]1C[C@H](c2ccc(Cl)cc2)N(Cc2cccs2)C[C@@H]1n1cc(-c2ccc(F)cc2)nn1,4%,35µM*,1%,3%,4%,-26%
COc1ccc(/C=C(/C#N)C(=O)Nc2cccc3ncccc23)cc1,.,-1%,.,.,.,.
COc1ccc2nc(/C=C/c3cccc(O)c3)sc2c1,.,6.3µM*,.,.,.,.
CC(/C=C1\SC(=S)N(NS(=O)(=O)c2ccccc2)C1=O)=C\c1ccccc1,2%,?,40µM*,-7%,50µM*,?
Cc1ccc(/C=C/C(=O)N2CCN(S(=O)(=O)c3c(C)c(C)cc(C)c3C)CC2)o1,-3%,?,-9%,2%,9%,-26%
Cc1cc(OCCN2CCC(Cc3ccccc3)CC2)ccc1[N+](=O)[O-],14%,6.3µM*,7%,-4%,2%,-20%
S=C(Nc1ccccc1Oc1ccccc1)Nc1cccc(Cl)c1Cl,15%,35µM*,-20%,4%,-12%,-12%
Oc1ccc(/C=N/N(Cc2ccccc2)c2ccccc2)c(O)c1O,14%,40µM*,?,3%,-19%,-22%
O=C(NC1CCCCC1)C(c1cccc2ccccc12)n1c(=O)c(-c2ccco2)nc2ccccc21 (centres undefined),-2%,18µM*,-23%,-6%,3%,.
C=CCN(Cc1ccc(F)cc1)C1CCCC1,.,12%,.,.,.,.
Cc1ccc(C(=O)O)cc1NC(=S)NC(=O)c1ccc(-c2ccc(Cl)cc2)o1,-1%,2µM*,5%,9%,-8%,-17%
COCCCNC(=O)CSc1cc(C)ccc1C,.,-8%,.,.,.,.
NC(=O)CCN(C(=O)c1ccc(C(F)(F)F)cc1)c1ccc(F)cc1,.,-18%,.,.,.,.
O=C1C(=Cc2ccco2)CCCC1=Cc1ccco1,6%,25µM*,-15%,0%,6%,-6%
CCC(CO)Nc1nc2c(c(=O)n(Cc3ccc(F)cc3)c(=O)n2C)n1C (centres undefined),.,17%,.,.,.,.
Oc1ccc2ccccc2c1C=NCC12CC3CCC(CC(C3)C1)C2,.,-2%,.,.,.,.
